Measured values: PubChem BioAssay (NCI)
About 83,000 compounds went through this panel and 20% of them were active in at least one assay; those are over-represented in the sample as a whole.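 Percent growth is the endpoint: 0 to 100 indicates growth inhibition (40 means 60% inhibition), 0 means no net growth, and negative values indicate cell death.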 Values without a mark were called inactive. The source made the active and inactive calls.

These compounds were tested on NCI-H23 lung (assay: NCI-60 one-dose screen, 48 h (100 = growth as untreated, 0 = no growth, -100 = all killed)). Conditions: 10 µM unless noted.
Procedure: Growth inhibition of the NCI-H23 human Non-Small Cell Lung tumor cell line is measured as a screen for anti-cancer activity. Cells are grown in 96 well plates and exposed to the test compound for 48 hours. Compounds are tested at a single concentration, which is 10^-5 M for most compounds. The reported endpoint is percent growth (GI% or GIPRCNT), where numbers from 0 - 100% represent growth inhibition, and numbers from -100% - 0 represent cell death. For example, a value of 40 represents 60% growth inhibition. A value of 0 means no net growth occurred over the course of the experiment. A value of -40 indicates 40% of cells at the beginning of the experiment died by the end of the experiment. A value of -100 means all cells are dead at the end of the experiment.
NCI-60 Human Tumor Cell Lines Screen was performed using the standard one-dose NCI protocol, which is described in more detail at https://dtp.cancer.gov/discovery_development/nci-60/default.htm.
Compounds with GIPRCNT values below 10 were considered active. Activity score was based on GIPRCNT using the following formula: […]
Score is 0 for GIPRCNT values of 100 or above, 50 for GIPRCNT values of 0, and 100 for GIPRCNT values of -100.

Row | Structure (SMILES) | growth
1 | CCCCCCCC/C=C/CCCCCCCC1=NC(C)(C)CN1CCO | 47.1%
2 | Cc1ccc(NC(=O)Nc2ccc(-c3cccnc3)cc2N2CCC(CO)CC2)cc1 | 4.01% (active)
3 | CSc1nc2c(c(=O)n1C)C(c1ccccc1)C1=C(N2)/C(=C/c2ccccc2)CCC1 (stereo not given) | 54.8%
4 | CC(=O)n1c2ccccc2c2ccccc21 | 93.7%
5 | COc1ccc2c(c1)C(=O)c1c-2c(OCCCN(C)C)nc2cc(Br)ccc12 | 75.5%
6 | C=CCCCCCCCCC(=O)[O][Sn]([CH2]CCC)([CH2]CCC)[CH2]CCC | -86.2% (active)
7 | Clc1nc(Cl)c2ncn(-c3ccccc3)c2n1 | 99.9%
8 | CCOC(=O)c1c2c(c(C)n1Cc1ccccc1)-c1nc(N)ncc1CC2 | 93.9%
9 | O=C(/C=C/c1cc2ccccc2[nH]c1=O)c1ccc(Cl)cc1 | 25.7%
10 | COc1c(C)c2c(c(O)c1C/C=C(\C)CCC(=O)OCCN1CCOCC1)C(=O)OC2 | 19.4%
11 | N=c1ccn2c(n1)O[C@@H]1[C@@H](O)[C@H](CO)O[C@@H]12 | 33.3%
12 | Cc1cc(C(C)(C)c2cc(C)c(O)c(CN(C)C)c2)cc(CN(C)C)c1O | 105%
13 | Cc1cc(C)c2c(c1)N1OC(C2)C[C@H]1/C=C/c1ccccc1 (stereo not given in full) | 88.5%
14 | COc1ccc(Cn2c(NCCCN(C)C)nc(=O)n(Cc3ccc(F)cc3)c2=O)cc1 | 103%
15 | Nc1nc(SCC2(CCl)COC2)c2[nH]cnc2n1 | 97.1%
16 | c1cncc(CNc2ccccc2-c2nnc(Nc3ccc4c(c3)OCO4)o2)c1 | 18%
17 | COc1ccc2c(c1)nc(N)c1c3cc(C)c(C)cc3cn21 | 80.4%
18 | COc1ccc(/C=C(\C#N)c2ccccc2)cc1 | 95.7%
19 | CCOC(=O)c1c(NC(=O)C2CCCCC2C(=O)O)sc2c1CCCC2 (stereo not given) | 99.4%
20 | CCCCCCOc1ccc(/C=N/NC(N)=S)cc1 | 54.3%

Row | Structure (SMILES) | growth
21 | CCCCCCCCCCCCCCCCCc1nccn1CCO | 70.7%
22 | O=C1NCN(CCO)CN1 | 98.6%
23 | CCN(CC)CCCNCCCNc1cc(OC)cc2cccnc12 | 94.2%
24 | CCN(CC)CCOc1ccccc1-n1c(C)ccc1-c1ccccc1 | 102%
25 | COc1ccc(C(=O)/C=C/c2c(Cl)nc3c(c(C)nn3-c3ccccc3)c2-c2ccc(Br)cc2)cc1 | 105%
26 | CCC(C)(C)C(=O)O[C@H]1C[C@@H](C)C=C2C=C[C@H](C)[C@H](CC[C@@H]3C[C@@H](O)CC(=O)O3)[C@H]21 | 48.7%
27 | COc1cccc(-c2nnc(N)o2)c1 | 101%
28 | Fc1ccc(-c2nnc(-c3c(-c4ccc(F)cc4)nc4ncccn34)o2)cc1 | 98.2%
29 | COc1ccc(C2=NN(C(C)=O)C(c3cc(OC)c(OC)c(OC)c3)C2)cc1 (stereo not given) | 101%
30 | C[C@@H]1CC[C@H]2[C@@H](C)C(O)O[C@@H]3O[C@]4(C)CC[C@@H]1[C@]32OO4 (stereo not given in full) | 15.4%
31 | CN=C(NC)N/N=C(C)\C=N\NC(=NC)NC | 104%
32 | O=C(C(=O)N1CCCCC1)c1ccc(OC2OC(CO)C(O)C(O)C2O)cc1 (stereo not given) | 101%
33 | Cc1nn(-c2ccc(Br)cc2)c2nc3c(nc12)C(=O)C(=O)c1ccccc1-3 | 87.2%
34 | CC(C)(C)c1cc(O)c(O)c(C(C)(C)C)c1 | 48.4%
35 | Nc1ncc(-c2cnn(C3CCNCC3)c2)cc1-c1nc2cc(Cl)ccc2o1 | -61.7% (active)
36 | Cc1nc2c(O)cccc2cc1CO | 94.9%
37 | Cc1scc2c1N(C(=O)CN1CCN(C)CC1)c1ccccc1NC2=O | 93.9%
38 | O=C(Nc1nc(-c2ccc(Cl)cc2)cs1)c1cc(O)c(O)c(O)c1 | 42.2%
39 | CC(C)[C@H]1CC[C@H]2[C@@H](CC[C@H]3[C@](C)(CN)CCC[C@]23C)C1 | 88.4%
40 | CC/C(=C\c1ccc(N(C)C)cc1)c1nc2ccccc2c(=O)[nH]1 | 121%
